Legend:
Experiment in all cases: log2 ratio of Biotin-Ahx-Ub-VS probe labelling (fragment/DMSO); higher = less target engagement (more negative = stronger competition), active = hit call of the paper (q ≤ 0.05, log2 ratio ≤ -1)
Conditions in all cases: compound concentration: 200 uM; treatment time: 3 h
[1] = biological target: T1, USP19 (UniProt O94966)
T1 sequence (whole entry): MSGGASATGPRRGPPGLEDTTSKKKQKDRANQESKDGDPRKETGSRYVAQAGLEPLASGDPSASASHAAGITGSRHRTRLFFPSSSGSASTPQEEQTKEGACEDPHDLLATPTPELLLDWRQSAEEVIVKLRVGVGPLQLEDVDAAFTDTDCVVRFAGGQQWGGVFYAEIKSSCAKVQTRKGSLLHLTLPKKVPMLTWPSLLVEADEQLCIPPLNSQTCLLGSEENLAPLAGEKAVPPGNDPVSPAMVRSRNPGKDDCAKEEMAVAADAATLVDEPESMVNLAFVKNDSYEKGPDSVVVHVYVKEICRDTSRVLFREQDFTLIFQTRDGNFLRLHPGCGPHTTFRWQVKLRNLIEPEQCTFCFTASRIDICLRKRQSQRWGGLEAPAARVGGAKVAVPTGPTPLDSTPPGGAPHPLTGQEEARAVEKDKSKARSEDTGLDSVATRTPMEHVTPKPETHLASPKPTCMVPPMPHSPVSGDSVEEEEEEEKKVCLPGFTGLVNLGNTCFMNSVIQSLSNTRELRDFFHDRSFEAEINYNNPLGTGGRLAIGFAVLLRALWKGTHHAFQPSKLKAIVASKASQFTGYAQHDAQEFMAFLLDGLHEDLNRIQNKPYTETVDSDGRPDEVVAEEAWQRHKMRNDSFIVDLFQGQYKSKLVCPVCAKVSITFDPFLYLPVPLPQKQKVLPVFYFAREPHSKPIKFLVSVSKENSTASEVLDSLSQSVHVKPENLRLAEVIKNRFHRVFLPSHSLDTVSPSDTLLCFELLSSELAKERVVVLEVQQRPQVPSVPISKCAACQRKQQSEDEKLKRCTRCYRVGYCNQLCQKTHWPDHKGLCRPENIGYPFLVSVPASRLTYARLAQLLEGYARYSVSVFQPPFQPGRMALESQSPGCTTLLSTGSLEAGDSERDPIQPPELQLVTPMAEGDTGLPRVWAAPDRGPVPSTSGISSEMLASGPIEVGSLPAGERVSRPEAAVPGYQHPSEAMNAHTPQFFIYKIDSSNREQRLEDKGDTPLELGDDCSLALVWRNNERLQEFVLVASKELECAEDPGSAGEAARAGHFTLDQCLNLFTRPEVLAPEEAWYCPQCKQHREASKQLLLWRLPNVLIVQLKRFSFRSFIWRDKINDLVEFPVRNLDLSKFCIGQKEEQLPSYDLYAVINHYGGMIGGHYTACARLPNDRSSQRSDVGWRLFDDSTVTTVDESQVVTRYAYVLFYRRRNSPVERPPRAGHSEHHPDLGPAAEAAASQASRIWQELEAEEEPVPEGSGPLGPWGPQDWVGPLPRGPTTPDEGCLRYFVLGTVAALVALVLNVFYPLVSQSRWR
How it was run: (§1)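 HEK293T lysate in Tris/CHAPS/IGEPAL buffer with protease inhibitors (495 µg per sample) was given fragment at 200 µM or vehicle for 3 h, in triplicate. It then received Biotin-Ahx-Ub-VS at 0.5 µM final for 1 h. Labelled DUBs were NeutrAvidin-enriched, digested with LysC and trypsin, and run by diaPASEF LC-MS/MS. Values are average log2 fragment/vehicle ratios by unpaired t-test on global-median-normalised Spectronaut quantities of proteins with ≥2 unique peptides.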

[2] = biological target: T2, USP22 (UniProt Q9UPT9)
T2 sequence (whole entry): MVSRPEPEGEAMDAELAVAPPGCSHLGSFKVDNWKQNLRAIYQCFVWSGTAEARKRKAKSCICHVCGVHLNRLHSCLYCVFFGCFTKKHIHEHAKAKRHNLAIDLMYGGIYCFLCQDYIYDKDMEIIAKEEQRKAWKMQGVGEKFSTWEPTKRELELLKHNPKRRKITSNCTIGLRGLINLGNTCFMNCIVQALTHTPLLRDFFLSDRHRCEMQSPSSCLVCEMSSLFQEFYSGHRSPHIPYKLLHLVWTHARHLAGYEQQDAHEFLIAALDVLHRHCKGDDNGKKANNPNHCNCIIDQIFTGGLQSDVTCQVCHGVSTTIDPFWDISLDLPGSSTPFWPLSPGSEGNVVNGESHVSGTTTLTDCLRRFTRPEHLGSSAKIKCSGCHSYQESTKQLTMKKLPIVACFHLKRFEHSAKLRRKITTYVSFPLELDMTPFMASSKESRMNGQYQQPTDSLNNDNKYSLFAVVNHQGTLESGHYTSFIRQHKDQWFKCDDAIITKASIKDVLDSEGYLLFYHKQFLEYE
How it was run: as §1

[3] = biological target: USP24 (UniProt Q9UPU5)
How it was run: as §1

[4] = biological target: T3, USP25 (UniProt Q9UHP3)
T3 sequence (whole entry): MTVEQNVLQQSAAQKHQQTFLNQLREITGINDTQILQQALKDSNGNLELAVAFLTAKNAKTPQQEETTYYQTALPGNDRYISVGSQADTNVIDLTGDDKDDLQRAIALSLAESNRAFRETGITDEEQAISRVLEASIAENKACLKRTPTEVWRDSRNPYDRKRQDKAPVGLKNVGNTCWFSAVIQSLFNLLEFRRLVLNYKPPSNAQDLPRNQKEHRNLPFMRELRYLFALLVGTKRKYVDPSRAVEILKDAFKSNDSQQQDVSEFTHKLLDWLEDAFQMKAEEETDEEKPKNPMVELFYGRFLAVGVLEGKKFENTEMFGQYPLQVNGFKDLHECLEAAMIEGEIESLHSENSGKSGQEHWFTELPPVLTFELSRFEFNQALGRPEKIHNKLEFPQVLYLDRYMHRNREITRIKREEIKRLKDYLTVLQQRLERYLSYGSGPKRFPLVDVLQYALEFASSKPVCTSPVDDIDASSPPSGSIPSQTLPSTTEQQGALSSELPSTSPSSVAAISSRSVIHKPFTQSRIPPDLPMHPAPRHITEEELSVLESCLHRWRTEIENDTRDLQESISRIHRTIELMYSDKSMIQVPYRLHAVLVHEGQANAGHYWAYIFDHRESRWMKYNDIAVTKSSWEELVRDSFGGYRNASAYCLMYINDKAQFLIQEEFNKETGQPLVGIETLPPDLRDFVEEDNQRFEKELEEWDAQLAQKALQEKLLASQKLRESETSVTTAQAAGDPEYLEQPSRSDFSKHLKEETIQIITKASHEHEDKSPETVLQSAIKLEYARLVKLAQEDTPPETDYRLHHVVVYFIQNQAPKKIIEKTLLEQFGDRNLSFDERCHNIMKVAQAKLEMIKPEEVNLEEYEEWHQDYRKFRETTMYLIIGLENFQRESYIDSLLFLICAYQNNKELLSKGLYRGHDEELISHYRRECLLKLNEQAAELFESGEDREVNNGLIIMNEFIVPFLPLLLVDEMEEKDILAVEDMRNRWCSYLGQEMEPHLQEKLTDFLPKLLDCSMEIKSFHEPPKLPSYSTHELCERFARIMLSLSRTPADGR
How it was run: as §1

[5] = biological target: T4, USP28 (UniProt Q96RU2)
T4 sequence (whole entry): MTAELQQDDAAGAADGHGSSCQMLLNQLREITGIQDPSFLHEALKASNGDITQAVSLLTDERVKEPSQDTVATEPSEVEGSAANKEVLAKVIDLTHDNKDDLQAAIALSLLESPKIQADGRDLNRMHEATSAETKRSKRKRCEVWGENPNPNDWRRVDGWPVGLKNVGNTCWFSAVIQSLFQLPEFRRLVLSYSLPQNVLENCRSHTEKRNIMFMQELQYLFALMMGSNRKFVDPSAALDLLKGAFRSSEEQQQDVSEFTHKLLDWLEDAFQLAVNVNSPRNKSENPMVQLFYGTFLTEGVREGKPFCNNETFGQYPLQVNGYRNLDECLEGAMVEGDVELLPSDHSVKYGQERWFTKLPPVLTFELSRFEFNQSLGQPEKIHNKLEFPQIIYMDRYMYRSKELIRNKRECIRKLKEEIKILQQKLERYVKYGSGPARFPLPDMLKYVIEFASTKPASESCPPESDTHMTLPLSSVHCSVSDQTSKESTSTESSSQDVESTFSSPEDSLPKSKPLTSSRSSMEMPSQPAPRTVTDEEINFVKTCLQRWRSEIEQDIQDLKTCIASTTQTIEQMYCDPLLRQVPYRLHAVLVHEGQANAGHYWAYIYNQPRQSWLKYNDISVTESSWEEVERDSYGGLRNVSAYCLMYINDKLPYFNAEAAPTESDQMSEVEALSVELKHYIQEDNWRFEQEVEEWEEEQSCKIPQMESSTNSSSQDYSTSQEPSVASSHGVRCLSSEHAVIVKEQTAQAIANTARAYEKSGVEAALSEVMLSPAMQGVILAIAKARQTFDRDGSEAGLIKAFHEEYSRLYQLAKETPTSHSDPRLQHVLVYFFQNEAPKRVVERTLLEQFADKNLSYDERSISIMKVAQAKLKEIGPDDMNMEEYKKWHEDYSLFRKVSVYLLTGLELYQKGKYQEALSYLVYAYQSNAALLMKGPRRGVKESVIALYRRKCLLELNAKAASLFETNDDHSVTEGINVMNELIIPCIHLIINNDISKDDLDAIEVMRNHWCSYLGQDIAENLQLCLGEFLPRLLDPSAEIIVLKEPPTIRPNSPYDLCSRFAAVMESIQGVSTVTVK
How it was run: as §1

Measured: log2 ratio of Biotin-Ahx-Ub-VS probe labelling

Chain of USP24 (Q9UPU5 whole entry): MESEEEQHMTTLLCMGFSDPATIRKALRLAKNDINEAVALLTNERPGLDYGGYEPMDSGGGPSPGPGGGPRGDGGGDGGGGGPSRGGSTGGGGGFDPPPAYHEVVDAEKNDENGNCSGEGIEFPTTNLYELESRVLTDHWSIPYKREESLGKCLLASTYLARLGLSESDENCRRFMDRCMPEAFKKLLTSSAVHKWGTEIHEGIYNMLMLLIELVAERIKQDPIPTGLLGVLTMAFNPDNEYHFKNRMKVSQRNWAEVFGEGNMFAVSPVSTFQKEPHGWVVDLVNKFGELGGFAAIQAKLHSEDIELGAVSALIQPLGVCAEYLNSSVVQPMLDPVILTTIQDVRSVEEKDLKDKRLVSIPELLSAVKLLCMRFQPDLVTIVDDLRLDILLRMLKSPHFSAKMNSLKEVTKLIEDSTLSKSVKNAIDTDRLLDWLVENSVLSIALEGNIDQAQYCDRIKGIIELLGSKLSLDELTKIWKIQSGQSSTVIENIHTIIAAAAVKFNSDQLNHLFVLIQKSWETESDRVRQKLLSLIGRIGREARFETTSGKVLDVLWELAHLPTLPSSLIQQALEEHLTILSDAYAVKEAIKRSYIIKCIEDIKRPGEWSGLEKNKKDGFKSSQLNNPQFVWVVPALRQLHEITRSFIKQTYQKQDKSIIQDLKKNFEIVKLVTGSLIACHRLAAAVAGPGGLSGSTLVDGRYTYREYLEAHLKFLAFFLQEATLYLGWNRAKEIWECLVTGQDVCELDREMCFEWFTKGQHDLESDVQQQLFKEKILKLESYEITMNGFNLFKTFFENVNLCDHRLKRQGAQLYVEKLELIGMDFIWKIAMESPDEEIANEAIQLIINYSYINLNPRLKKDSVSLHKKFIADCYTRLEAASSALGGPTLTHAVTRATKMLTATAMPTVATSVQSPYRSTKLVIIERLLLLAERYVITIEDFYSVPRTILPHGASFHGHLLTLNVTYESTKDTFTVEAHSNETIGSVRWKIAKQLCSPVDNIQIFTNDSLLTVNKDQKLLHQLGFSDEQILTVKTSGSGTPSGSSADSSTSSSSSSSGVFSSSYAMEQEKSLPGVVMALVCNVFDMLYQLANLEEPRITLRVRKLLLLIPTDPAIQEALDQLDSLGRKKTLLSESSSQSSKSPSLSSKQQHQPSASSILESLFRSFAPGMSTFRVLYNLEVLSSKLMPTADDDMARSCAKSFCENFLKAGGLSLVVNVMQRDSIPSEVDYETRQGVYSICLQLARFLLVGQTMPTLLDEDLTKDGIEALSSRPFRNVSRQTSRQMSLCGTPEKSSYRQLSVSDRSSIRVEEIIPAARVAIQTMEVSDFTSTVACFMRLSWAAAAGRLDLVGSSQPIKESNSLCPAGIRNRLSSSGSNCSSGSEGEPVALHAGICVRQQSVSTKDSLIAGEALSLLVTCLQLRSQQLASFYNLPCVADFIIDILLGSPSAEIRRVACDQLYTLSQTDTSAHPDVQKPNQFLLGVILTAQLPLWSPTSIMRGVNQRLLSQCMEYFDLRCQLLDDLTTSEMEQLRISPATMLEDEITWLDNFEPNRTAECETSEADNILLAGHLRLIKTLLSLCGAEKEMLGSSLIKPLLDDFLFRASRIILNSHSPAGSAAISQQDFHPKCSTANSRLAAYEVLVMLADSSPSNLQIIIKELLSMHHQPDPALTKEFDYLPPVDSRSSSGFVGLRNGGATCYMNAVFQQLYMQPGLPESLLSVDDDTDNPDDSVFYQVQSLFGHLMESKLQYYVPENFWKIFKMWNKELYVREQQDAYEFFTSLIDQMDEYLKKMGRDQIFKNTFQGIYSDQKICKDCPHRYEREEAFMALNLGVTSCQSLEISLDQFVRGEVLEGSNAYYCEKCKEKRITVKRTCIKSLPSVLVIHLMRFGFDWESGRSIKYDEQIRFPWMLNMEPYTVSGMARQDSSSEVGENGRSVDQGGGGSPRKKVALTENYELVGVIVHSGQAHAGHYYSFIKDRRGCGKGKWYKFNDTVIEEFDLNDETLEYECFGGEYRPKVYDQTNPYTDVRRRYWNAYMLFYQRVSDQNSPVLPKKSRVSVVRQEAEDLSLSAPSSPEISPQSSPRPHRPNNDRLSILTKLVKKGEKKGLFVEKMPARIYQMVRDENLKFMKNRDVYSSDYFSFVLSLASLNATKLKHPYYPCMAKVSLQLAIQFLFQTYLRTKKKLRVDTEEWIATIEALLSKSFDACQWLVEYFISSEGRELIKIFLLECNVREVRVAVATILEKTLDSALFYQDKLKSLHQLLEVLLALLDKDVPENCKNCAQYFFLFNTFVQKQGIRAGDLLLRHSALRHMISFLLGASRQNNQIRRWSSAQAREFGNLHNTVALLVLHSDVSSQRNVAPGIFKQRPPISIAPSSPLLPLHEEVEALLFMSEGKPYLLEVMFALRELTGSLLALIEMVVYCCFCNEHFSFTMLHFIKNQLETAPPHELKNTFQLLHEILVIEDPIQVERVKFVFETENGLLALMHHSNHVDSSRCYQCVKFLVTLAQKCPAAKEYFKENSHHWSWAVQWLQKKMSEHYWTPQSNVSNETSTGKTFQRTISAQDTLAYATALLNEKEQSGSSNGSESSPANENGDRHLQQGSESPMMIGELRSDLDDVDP

O=C(CCl)N1CCOCC1C1CC1 (stereo not given)
inactive: [1] -0.0224 | [2] 0.0159 | [3] -0.173 | [4] -0.127 | [5] -0.304

— the supplement of paper PMC11732987, “Enantioselective OTUD7B fragment discovery through chemoproteomics screening and high-throughput optimisation” (Communications Chemistry, 2025)
